Data on four compounds can be found in PubChem BioAssay (EPA / NIEHS).

The term AC50 denotes the concentration giving half of the maximal activity seen.

Each structure is given as a SMILES string. Activity calls are given as the source filed them. The calls were made as follows: active = hit-call score of the fitted dose curve at least 0.9, where 1 is the maximum; inactive = score below 0.9.

Read-out in test [1]: Forkhead box O1 (FOXO1), FOXO1 (gene 2308)
Put plainly: LTEA_HepaRG_FOXO1: Life Technologies and Expression Analysis (LTEA) Assay for Forkhead box O1 (FOXO1) using HepaRG (AID 2283456). The following applies: mRNA level, 48 h; actives raise or lower the signal. An outline of the steps: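 Using one lot of HepaRG hepatic cells kept in 0.5% DMSO, the team applied test chemicals in duplicate, half-log dilutions from 100 uM, for 48 h. Expression, normalised to ACTB/GAPDH/POLR2A, was compared with vehicle in either direction.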

Read-out in test [2]: growth arrest and DNA damage 45 (GADD45A), GADD45A (gene 1647)
Nature of the test: LTEA_HepaRG_GADD45A: Life Technologies and Expression Analysis (LTEA) Assay for growth arrest and DNA damage 45 (GADD45A) using HepaRG (AID 2283458). The following applies: mRNA level, 48 h; actives raise or lower the signal. An outline of the steps: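 Eight-point concentration-response in HepaRG cells: 48 h chemical exposure, 0.5% DMSO vehicle, top dose 100 uM. Normalized qRT-PCR mRNA readout with bidirectional fitting relative to DMSO.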

Read-out in test [3]: Forkhead box O3 (FOXO3), FOXO3 (gene 2309)
Put plainly: LTEA_HepaRG_FOXO3: Life Technologies and Expression Analysis (LTEA) Assay for Forkhead box O3 (FOXO3) using HepaRG (AID 2283459). The following applies: mRNA level, 48 h; actives raise or lower the signal. An outline of the steps:
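Gene-expression endpoint: FOXO3 transcript level by qRT-PCR in HepaRG cultures treated 48 h with chemicals up to 100 uM (half-log, 0.5% DMSO vehicle).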

Read-out in test [4]: ABC Transporter (ABCB1), ABCB1 (gene 5243)
Nature of the test: LTEA_HepaRG_ABCB1: Life Technologies and Expression Analysis (LTEA) Assay for ABC Transporter (ABCB1) using HepaRG (AID 2283460). The following applies: mRNA level, 48 h; actives raise or lower the signal. An outline of the steps: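 Human liver HepaRG line treated 48 h with up to 100 uM compound (eight half-log points, 0.5% DMSO); ABCB1 mRNA change fitted bidirectionally against DMSO controls.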

Read-out in test [5]: growth arrest and DNA damage 45 (GADD45B), GADD45B (gene 4616)
Nature of the test: LTEA_HepaRG_GADD45B: Life Technologies and Expression Analysis (LTEA) Assay for growth arrest and DNA damage 45 (GADD45B) using HepaRG (AID 2283461). The following applies: mRNA level, 48 h; actives raise or lower the signal. An outline of the steps:
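Differentiated HepaRG cells, plated 48 h then switched to serum-free induction medium, were exposed 48 h in duplicate to eight half-log concentrations from 100 uM in 0.5% DMSO; mRNA quantified by qRT-PCR, normalized to ACTB/GAPDH/POLR2A, bidirectional fit versus DMSO.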

Read-out in test [6]: ABC Transporter (ABCC3), ABCC3 (gene 8714)
Put plainly: LTEA_HepaRG_ABCC3: Life Technologies and Expression Analysis (LTEA) Assay for ABC Transporter (ABCC3) using HepaRG (AID 2283462). The following applies: mRNA level, 48 h; actives raise or lower the signal. An outline of the steps:
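HepaRG cells in serum-free induction medium were exposed for 48 h in duplicate to 8-point half-log concentrations topping at 100 uM in 0.5% DMSO. ABCC3 mRNA was measured by qRT-PCR normalized to ACTB, GAPDH and POLR2A, with bidirectional fitting versus DMSO.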

Read-out in test [7]: ABC Transporter (ABCB11), ABCB11 (gene 8647)
Nature of the test: LTEA_HepaRG_ABCB11: Life Technologies and Expression Analysis (LTEA) Assay for ABC Transporter (ABCB11) using HepaRG (AID 2283463). The following applies: mRNA level, 48 h; actives raise or lower the signal. An outline of the steps:
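Using HepaRG cultures held in 0.5% DMSO, chemicals were tested at half-log dilutions from 100 uM for 48 h. Induction or suppression of ABCB11 mRNA, normalized to ACTB, GAPDH and POLR2A, was fitted bidirectionally against vehicle.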

Read-out in test [8]: ABC Transporter (ABCC2), ABCC2 (gene 1244)
Put plainly: LTEA_HepaRG_ABCC2: Life Technologies and Expression Analysis (LTEA) Assay for ABC Transporter (ABCC2) using HepaRG (AID 2283464). The following applies: mRNA level, 48 h; actives raise or lower the signal. An outline of the steps:
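HepaRG cells were plated 48 h, switched to serum-free induction medium, then exposed in duplicate for 48 h to 8 concentrations (top 100 uM, half-log steps, 0.5% DMSO). ABCC2 mRNA was measured by qRT-PCR normalized to ACTB/GAPDH/POLR2A; bidirectional fitting versus DMSO.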

Read-out in test [9]: Broad substrate specificity ATP-binding cassette transporter ABCG2 (Homo sapiens) (UniProt Q9UNQ0)
Nature of the test: LTEA_HepaRG_ABCG2: Life Technologies and Expression Analysis (LTEA) Assay for ABC Transporter (ABCG2) using HepaRG (AID 2283465). The following applies: mRNA level, 48 h; actives raise or lower the signal. An outline of the steps:
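Gene expression of ABCG2 in HepaRG liver cells is quantified by qRT-PCR following 48 h exposure across an eight-point series topping at 100 uM. Values come from bidirectional fitting relative to DMSO vehicle.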

Read-out in test [10]: ATP-citrate lyase (ACLY), ACLY (gene 47)
Put plainly: LTEA_HepaRG_ACLY: Life Technologies and Expression Analysis (LTEA) Assay for ATP-citrate lyase (ACLY) using HepaRG (AID 2283466). The following applies: mRNA level, 48 h; actives raise or lower the signal. An outline of the steps:
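ACLY expression changes in human HepaRG liver cells are quantified by qRT-PCR after 48 h exposure to test chemicals (maximum 100 uM, half-log steps). Values are fitted in both directions relative to 0.5% DMSO vehicle.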

Read-out in test [11]: Peroxisomal acyl-coenzyme A oxidase 1 (ACOX1) gene, ACOX1 (gene 51)
Nature of the test: LTEA_HepaRG_ACOX1: Life Technologies and Expression Analysis (LTEA) Assay for Peroxisomal acyl-coenzyme A oxidase 1 (ACOX1) gene using HepaRG (AID 2283467). The following applies: mRNA level, 48 h; actives raise or lower the signal. An outline of the steps:
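Human HepaRG hepatic cultures, 48 h treatment with test chemicals up to 100 uM. ACOX1 expression read by qRT-PCR relative to 0.5% DMSO vehicle.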

Read-out in test [12]: Alkaline Phosphatase, Placental (ALPP) gene, ALPP (gene 250)
Nature of the test: LTEA_HepaRG_ALPP: Life Technologies and Expression Analysis (LTEA) Assay for Alkaline Phosphatase, Placental (ALPP) gene using HepaRG (AID 2283468). The following applies: mRNA level, 48 h; actives raise or lower the signal. An outline of the steps:
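Differentiated human HepaRG cells were plated and cultured 48 h, then exposed in duplicate for 48 h in serum-free induction medium to eight half-log concentrations from 100 uM in 0.5% DMSO. ALPP mRNA was measured by TaqMan qRT-PCR, normalized to ACTB, GAPDH, POLR2A.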

Read-out in test [13]: Bcl-2 (BAD) gene, BAD (gene 572)
Put plainly: LTEA_HepaRG_BAD: Life Technologies and Expression Analysis (LTEA) Assay for Bcl-2 (BAD) gene using HepaRG (AID 2283469). The following applies: mRNA level, 48 h; actives raise or lower the signal. An outline of the steps: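 Activity values reflect up- or down-regulation of BAD mRNA in human HepaRG hepatic cells treated 48 h in serum-free medium, with eight-point half-log dosing capped at 100 uM and 0.5% DMSO vehicle.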

Read-out in test [14]: Bcl-2 (BAX) gene, BAX (gene 581)
Put plainly: LTEA_HepaRG_BAX: Life Technologies and Expression Analysis (LTEA) Assay for Bcl-2 (BAX) gene using HepaRG (AID 2283470). The following applies: mRNA level, 48 h; actives raise or lower the signal. An outline of the steps: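 Human HepaRG cells treated in duplicate for 48 h across eight concentrations (max 100 uM, 0.5% DMSO); BAX expression measured by qRT-PCR.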

Read-out in test [15]: adenosine kinase (ADK) gene, ADK (gene 132)
Nature of the test: LTEA_HepaRG_ADK: Life Technologies and Expression Analysis (LTEA) Assay for adenosine kinase (ADK) gene using HepaRG (AID 2283471). The following applies: mRNA level, 48 h; actives raise or lower the signal. An outline of the steps:
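HepaRG (human liver), 48 h chemical exposure, 8-pt half-log series, top 100 uM, 0.5% DMSO vehicle. Readout: ADK mRNA by qRT-PCR vs housekeeping genes; bidirectional curve fit relative to DMSO baseline.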

Read-out in test [16]: Alpha-fetoprotein (AFP) gene, AFP (gene 174)
Put plainly: LTEA_HepaRG_AFP: Life Technologies and Expression Analysis (LTEA) Assay for Alpha-fetoprotein (AFP) gene using HepaRG (AID 2283472). The following applies: mRNA level, 48 h; actives raise or lower the signal. An outline of the steps: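 Measures AFP mRNA change in HepaRG after 48 h chemical exposure (8 half-log concentrations, highest 100 uM, 0.5% DMSO). Fold change relative to DMSO, fitted in both directions.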

Read-out in a further test: BCL2L11 (gene 10018)
Nature of the test: LTEA_HepaRG_BCL2L11: Life Technologies and Expression Analysis (LTEA) Assay for Bcl-2 (BCL2L11) gene using HepaRG (AID 2283473). The following applies: mRNA level, 48 h; actives raise or lower the signal. An outline of the steps:
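Differentiated human HepaRG cells in serum-free induction medium were exposed in duplicate for 48 h to eight concentrations (top 100 uM, half-log steps, 0.5% DMSO). BCL2L11 mRNA was quantified by TaqMan qRT-PCR, normalized to ACTB/GAPDH/POLR2A, bidirectional fit versus DMSO.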

Read-out in test [17]: Apoptosis regulator Bcl-2 (Homo sapiens) (UniProt P10415)
Put plainly: LTEA_HepaRG_BCL2: Life Technologies and Expression Analysis (LTEA) Assay for Bcl-2 gene using HepaRG (AID 2283475). The following applies: mRNA level, 48 h; actives raise or lower the signal. An outline of the steps: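 Each chemical was tested in duplicate on HepaRG cultures held in serum-free induction medium for 48 h, highest concentration 100 uM with half-log dilutions. Transcript levels came from multiplexed qRT-PCR, normalised to housekeeping genes; activity was scored in either direction relative to DMSO.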

Read-out in test [18]: Bcl-2 (BID) gene, BID (gene 637)
Nature of the test: LTEA_HepaRG_BID: Life Technologies and Expression Analysis (LTEA) Assay for Bcl-2 (BID) gene using HepaRG (AID 2283476). The following applies: mRNA level, 48 h; actives raise or lower the signal. An outline of the steps:
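Assay used HepaRG hepatic cells treated 48 h in serum-free medium with half-log dilutions from 100 uM. Endpoint: BID mRNA, qRT-PCR, normalized to ACTB/GAPDH/POLR2A.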

The nature of test [19]: CEETOX_H295R_TESTO: CeeTox H295R High-throughput Steroidogenesis Assay for Testosterone (TESTO) (AID 2283457).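 Also: cells exposed to chemicals for 48 h before medium collection.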 The following applies: actives raise or lower the signal. An outline of the steps:
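H295R human adrenal cells in DMEM/F12 with ITS+ and Nu-Serum, exposed to chemicals for 48 h. Testosterone in medium measured by MTBE extraction, reverse-phase HPLC-MS/MS; bidirectional fit versus DMSO baseline. MTT viability checked in same wells.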

Broad substrate specificity ATP-binding cassette transporter ABCG2 (Homo sapiens), sequence (Q9UNQ0 whole entry, looked up): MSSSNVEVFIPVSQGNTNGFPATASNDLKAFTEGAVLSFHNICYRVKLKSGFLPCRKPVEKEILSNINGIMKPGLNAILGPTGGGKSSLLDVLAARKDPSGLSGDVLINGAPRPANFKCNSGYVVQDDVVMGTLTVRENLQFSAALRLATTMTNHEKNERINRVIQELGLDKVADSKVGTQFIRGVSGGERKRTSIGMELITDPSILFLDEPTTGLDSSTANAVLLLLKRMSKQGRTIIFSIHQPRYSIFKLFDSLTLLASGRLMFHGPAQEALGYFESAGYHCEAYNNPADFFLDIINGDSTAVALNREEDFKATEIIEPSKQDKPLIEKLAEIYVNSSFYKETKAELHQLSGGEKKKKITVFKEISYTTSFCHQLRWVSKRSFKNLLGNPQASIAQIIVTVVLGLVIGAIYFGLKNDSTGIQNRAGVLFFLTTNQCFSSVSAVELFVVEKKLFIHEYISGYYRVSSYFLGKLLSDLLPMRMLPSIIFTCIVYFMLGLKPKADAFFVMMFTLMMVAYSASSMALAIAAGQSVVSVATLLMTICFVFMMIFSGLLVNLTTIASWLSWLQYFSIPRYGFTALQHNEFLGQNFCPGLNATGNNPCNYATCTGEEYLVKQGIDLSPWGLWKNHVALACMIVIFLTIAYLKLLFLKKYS
Apoptosis regulator Bcl-2 (Homo sapiens), sequence (P10415 whole entry, looked up): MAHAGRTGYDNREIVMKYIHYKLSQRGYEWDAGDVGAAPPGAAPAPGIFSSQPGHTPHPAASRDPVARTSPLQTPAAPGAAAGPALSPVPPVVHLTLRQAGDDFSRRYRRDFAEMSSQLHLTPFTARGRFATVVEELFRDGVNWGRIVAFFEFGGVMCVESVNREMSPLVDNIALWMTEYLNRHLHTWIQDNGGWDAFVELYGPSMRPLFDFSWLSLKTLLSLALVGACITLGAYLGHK

As to `NC(=O)O`, the compound was called inactive in test [1], in [2], in test [3], in test [4], in [5] and in test [6]. Further, the compound was called inactive in test [7], in test [8], in test [9], in [10], in test [11] and in [12]. Moreover, the result (in [13]; in [14]; in test [15]; in test [16]; with BCL2L11 (gene 10018); in test [17]) was inactive. Besides, the compound was called inactive in [18].

As for `CCOP(=S)(OCC)Oc1nc(Cl)c(Cl)cc1Cl`, the outcome in test [1], in test [2], in test [3], in [4], in [5] and in test [6] was inactive. For the same compound, the outcome in test [7], in test [8], in [9], in test [10], in test [11] and in test [12] was inactive. Also, the result (in test [13]; in test [14]; in test [15]; in [16]; in the test with BCL2L11 (gene 10018); in test [17]) was inactive. Besides, the compound was classed as inactive in [18]. In addition, the AC50 in test [19] is 62.6 µM (active).

As for `C[C@]12CCC(=O)C[C@@H]1CC[C@@H]1[C@@H]2CC[C@]2(C)[C@@H](O)CC[C@@H]12`, the call in test [1], in test [3], in test [4], in [5], in test [6] and in test [8] was inactive. The result in [9], in test [10], in [11], in [12], in test [13] and in test [14] was inactive. Moreover, the result (in [15]; in [16]; with BCL2L11 (gene 10018); in test [17]; in test [18]) was inactive. Moreover, the AC50 in [2] was 0.00162 µM (active); in [7], 50 µM (active).

For the compound `O=C(Nc1ccc2[nH]ccc2c1)c1cc2cc(F)ccc2n1Cc1cccc(F)c1`, the compound was called inactive in test [1], in [3], in [5], in test [6], in [10] and in test [13]. Moreover, the call in test [15] and in [18] was inactive. The AC50 is 20.7 µM (active) in [2]; 90.3 µM (active) in test [4]; 38.1 µM (active) in test [7]; 78.2 µM (active) in test [8]; 32.2 µM (active) in test [9]; 63.1 µM (active) in [11]. Also, the AC50 in [12] was 14.4 µM (active); in test [14] it was 19.2 µM (active); in test [16], 25.2 µM (active); with BCL2L11 (gene 10018), 12.4 µM (active); in test [17] it was 22.7 µM (active).
